According to PubChem BioAssay (EPA / NIEHS):
Activity calls are given as the source filed them. Rule for the calls: active = hit-call score of the fitted dose curve at least 0.9, where 1 is the maximum; inactive = score below 0.9.

The compounds below were run against Estrogen receptor (Homo sapiens) (UniProt P03372) (assay: OT_ERa_GFPERaERE_0480: Odyssey Thera (OT) 8-hour HeLa Transcription Induction Assay for Estrogen Receptor (AID 2283381)).
Estrogen receptor (Homo sapiens), sequence (P03372 whole entry, looked up): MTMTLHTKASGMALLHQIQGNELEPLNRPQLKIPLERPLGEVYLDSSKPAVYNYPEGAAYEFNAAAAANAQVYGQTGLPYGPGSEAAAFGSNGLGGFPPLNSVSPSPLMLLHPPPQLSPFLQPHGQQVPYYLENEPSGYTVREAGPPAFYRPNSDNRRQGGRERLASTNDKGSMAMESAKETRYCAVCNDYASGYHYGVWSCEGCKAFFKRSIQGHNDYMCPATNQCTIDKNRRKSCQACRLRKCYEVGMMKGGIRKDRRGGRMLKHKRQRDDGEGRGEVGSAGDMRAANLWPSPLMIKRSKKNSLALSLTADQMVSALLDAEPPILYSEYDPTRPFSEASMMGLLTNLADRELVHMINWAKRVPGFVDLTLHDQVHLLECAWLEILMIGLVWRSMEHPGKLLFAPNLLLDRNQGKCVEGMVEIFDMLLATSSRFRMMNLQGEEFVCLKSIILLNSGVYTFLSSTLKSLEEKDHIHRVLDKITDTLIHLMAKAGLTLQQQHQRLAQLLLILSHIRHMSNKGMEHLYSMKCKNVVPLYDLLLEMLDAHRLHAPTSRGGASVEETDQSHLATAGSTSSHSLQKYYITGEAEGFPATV
Procedure: OT_ERa_GFPERaERE_0480 is a cell-based, single-readout assay that uses HeLa, a human cervix cell line, with measurements taken at 8 hours after chemical dosing in a 384-well plate.OT_ERa_GFPERaERE_0480 is one of one assay component(s) measured or calculated from the OT_ERa_GFPERaERE_0480 assay. It is designed to make measurements of fluorescent protein induction, a form of inducible reporter, as detected with optical microscopy: fluorescence microscopy signals by Microscopy technology.Data from the assay component OT_ERa_GFPERaERE_0480 was analyzed into 1 assay endpoint. This assay endpoint, OT_ERa_EREGFP_0480, was analyzed in the positive analysis fitting direction relative to DMSO as the negative control and baseline of activity. Using a type of inducible reporter, measures of receptor for gain-of-signal activity can be used to understand the reporter gene at the pathway-level as they relate to the gene ESR1. Furthermore, this assay endpoint can be referred to as a primary readout, because the performed assay has only produced 1 assay endpoint. To generalize the intended target to other relatable targets, this assay endpoint is annotated to the nuclear receptor intended target family, where the subfamily is steroidal.
All assay endpoints are quantified using high content image analysis algorithms.
For CSc1nc(NC(C)C)nc(NC(C)C)n1, the outcome was “inactive”. In the case of COP(=O)(OC)OC(Br)C(Cl)(Cl)Br (stereo unspecified), the outcome is reported as “inactive”. CC[C@H](C)[C@H]1O[C@]2(C=C[C@@H]1C)C[C@@H]1C[C@@H](C/C=C(\C)[C@@H](O[C@H]3C[C@H](OC)[C@@H](O[C@H]4C[C@H](OC)[C@@H](NC)[C@H](C)O4)[C@H](C)O3)[C@@H](C)/C=C/C=C3\CO[C@@H]4[C@H](O)C(C)=C[C@@H](C(=O)O1)[C@]34O)O2 was tested, and the AC50 was 17.9 µM (active). For CNC(=O)Oc1cccc2c1OC(C)(C)O2, the outcome was “inactive”. In the case of Cc1cc(C2CC2)nc(Nc2ccccc2)n1, the outcome is reported as “inactive”. For CCc1cccc(CC)c1N(COC)C(=O)CCl, the outcome was “inactive”. For O=[N+]([O-])c1cc(C(F)(F)F)c(Cl)c([N+](=O)[O-])c1Nc1ncc(C(F)(F)F)cc1Cl, the AC50 was 17.9 µM (active). With Nc1c(Cl)cc([N+](=O)[O-])cc1Cl the outcome was “inactive”. For CCCCOC(=O)[C@@H](C)Oc1ccc(Oc2ccc(C#N)cc2F)cc1, the outcome was “inactive”. COP(=O)(OC)SCn1c(=O)oc2cc(Cl)cnc21 was tested, and the outcome was “inactive”. In the case of CNC(=O)ON=C(SC)C(=O)N(C)C, the outcome is reported as “inactive”.
